Consider 20 compounds from PubChem BioAssay.

Experiment [1] can be described thus: antimalarial activity against Dd2 strain (AID 2302;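 active = growth inhibition above 50% at the single 2 µM test dose, taken to imply half-maximal potency below 2 µM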;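 also: 0% = DMSO untreated growth and 100% = chloroquine plus artemisinin killed control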). As to conditions: P. falciparum Dd2 in RBCs, LDH growth readout, 72 h; at 2 µM; active compounds read high.
Experiment [2] is described as follows: HepG2 cytotoxicity, primary screen, cytotoxicity control for P. falciparum antimalarial project, cell-based, ATP luminescence (AID 2303;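 active = inhibition above 50%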;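 also: 0% = DMSO wells and 100% = digitonin-killed cells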). The following applies: HepG2 viability, 24-48 h, at 10 µM, active compounds read high.
Experiment [3] deals with L-lactate dehydrogenase (Plasmodium falciparum (isolate CDC / Honduras)) (UniProt Q27743). Put plainly: PfLDH activity inhibition – cell lysate, 3D7 strain, counter-screen for P. falciparum growth inhibition project (AID 2304).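 Also: 0% = vehicle and 100% = reference inhibitor.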 The following applies: P. falciparum 3D7 crude extract, LDH APAD/NBT absorbance; at 2 µM; active compounds read high. (A counterscreen serves to expose hits that act by an unwanted route or on another target.)

Experiment [4] can be described thus: inhibition of 3D7 malaria parasite growth – strain 3D7 (AID 2306).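 Also: 0% = DMSO wells and 100% = chloroquine plus artemisinin control wells.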 The following applies: P. falciparum 3D7 erythrocytic growth, LDH absorbance, 72 h; at 2 µM; active compounds read high.
In experiment [5] the target is Calcium-dependent protein kinase 1 (Plasmodium falciparum (isolate 3D7)) (UniProt P62344). Put plainly: PfCDPK1 kinase inhibitors, biochemical, TCAMS library (AID 1159585; cut-off not given, nearly all actives have IC50 up to about 0.98 µM;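 also: inhibitors leave more ATP so luminescence rises with inhibition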). The following applies: recombinant PfCDPK1, Kinase-Glo ATP depletion luminescence.
The target of experiment [6] is Plasmodium falciparum protein kinase 6 (PK6, PF3D7_1337100) (UniProt Q8IDW1). Put plainly: PfPK6 kinase inhibitors, biochemical, TCAMS library (AID 1159586). The following applies: recombinant PfPK6, Kinase-Glo ATP depletion luminescence. (In general: In Kinase-Glo more light means more ATP remaining.)
Experiment [7] addresses Protein kinase 7 (PK7), Plasmodium falciparum 3D7 (PF3D7_0213400) (UniProt Q7YTF7). Put plainly: inhibition of Plasmodium PK7 catalytic activity – biochemical, TCAMS antimalarial set, Kinase-Glo luminescence (AID 1159587). As to conditions: recombinant PfPK7, Kinase-Glo ATP depletion luminescence.
Experiment [8] deals with Calcium-dependent protein kinase 4 (Plasmodium falciparum (isolate 3D7)) (UniProt Q8IBS5). Put plainly: PfCDPK4 kinase inhibitors, biochemical, TCAMS library (AID 1159588; cut-off not given, nearly all actives have IC50 up to about 0.91 µM). The following applies: recombinant PfCDPK4, Kinase-Glo ATP depletion luminescence.

In general, inhibition refers to the relative decrease from the control value, in per cent.

Unmarked numbers belong to inactive results. For some of these results: Potency and affinity values are given separately. Calls of active or inactive are those of the source. Unless noted, no rule for the calls is given here.

Sequence of Protein kinase 7 (PK7), Plasmodium falciparum 3D7 (PF3D7_0213400) (Q7YTF7 1-343): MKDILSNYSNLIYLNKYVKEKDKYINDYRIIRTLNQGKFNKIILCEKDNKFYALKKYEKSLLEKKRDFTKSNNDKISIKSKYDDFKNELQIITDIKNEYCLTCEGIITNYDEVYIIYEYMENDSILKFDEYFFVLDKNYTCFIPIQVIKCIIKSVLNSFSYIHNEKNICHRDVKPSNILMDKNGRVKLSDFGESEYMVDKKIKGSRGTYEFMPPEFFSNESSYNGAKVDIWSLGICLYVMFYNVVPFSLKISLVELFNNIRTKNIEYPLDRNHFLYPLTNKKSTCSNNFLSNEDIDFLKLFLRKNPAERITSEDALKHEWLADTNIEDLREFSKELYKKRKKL
Sequence of Plasmodium falciparum protein kinase 6 (PK6, PF3D7_1337100) (Q8IDW1 1-305): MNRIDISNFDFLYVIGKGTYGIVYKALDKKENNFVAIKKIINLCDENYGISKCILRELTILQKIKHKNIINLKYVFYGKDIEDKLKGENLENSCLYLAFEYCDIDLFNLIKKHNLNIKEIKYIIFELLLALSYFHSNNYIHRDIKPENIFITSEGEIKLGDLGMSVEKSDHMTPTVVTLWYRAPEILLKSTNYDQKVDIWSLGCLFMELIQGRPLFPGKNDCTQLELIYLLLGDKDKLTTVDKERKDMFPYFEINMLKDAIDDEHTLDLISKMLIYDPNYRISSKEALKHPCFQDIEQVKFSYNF
Sequence of Calcium-dependent protein kinase 1 (Plasmodium falciparum (isolate 3D7)) (P62344 whole entry, looked up): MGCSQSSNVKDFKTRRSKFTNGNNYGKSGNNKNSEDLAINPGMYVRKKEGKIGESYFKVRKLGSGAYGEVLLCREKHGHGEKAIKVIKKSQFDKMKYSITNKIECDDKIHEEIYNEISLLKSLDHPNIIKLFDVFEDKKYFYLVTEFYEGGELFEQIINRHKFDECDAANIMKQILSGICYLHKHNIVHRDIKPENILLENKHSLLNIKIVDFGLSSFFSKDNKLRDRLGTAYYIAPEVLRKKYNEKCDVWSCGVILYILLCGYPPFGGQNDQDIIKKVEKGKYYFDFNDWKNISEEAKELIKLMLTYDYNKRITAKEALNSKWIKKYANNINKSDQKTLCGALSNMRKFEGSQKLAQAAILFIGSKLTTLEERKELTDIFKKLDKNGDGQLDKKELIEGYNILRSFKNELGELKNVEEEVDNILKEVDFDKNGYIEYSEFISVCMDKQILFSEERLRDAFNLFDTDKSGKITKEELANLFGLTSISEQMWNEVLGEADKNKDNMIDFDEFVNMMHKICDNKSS
Sequence of L-lactate dehydrogenase (Plasmodium falciparum (isolate CDC / Honduras)) (Q27743 whole entry, looked up): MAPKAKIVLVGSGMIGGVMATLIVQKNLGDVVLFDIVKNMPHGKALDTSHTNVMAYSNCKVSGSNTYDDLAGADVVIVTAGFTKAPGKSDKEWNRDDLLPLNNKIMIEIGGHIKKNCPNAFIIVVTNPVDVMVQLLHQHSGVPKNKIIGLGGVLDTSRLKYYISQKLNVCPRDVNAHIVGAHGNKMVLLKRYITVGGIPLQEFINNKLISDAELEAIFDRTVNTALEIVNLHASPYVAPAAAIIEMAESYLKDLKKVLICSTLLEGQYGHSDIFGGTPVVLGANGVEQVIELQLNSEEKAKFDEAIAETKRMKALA
Sequence of Calcium-dependent protein kinase 4 (Plasmodium falciparum (isolate 3D7)) (Q8IBS5 whole entry, looked up): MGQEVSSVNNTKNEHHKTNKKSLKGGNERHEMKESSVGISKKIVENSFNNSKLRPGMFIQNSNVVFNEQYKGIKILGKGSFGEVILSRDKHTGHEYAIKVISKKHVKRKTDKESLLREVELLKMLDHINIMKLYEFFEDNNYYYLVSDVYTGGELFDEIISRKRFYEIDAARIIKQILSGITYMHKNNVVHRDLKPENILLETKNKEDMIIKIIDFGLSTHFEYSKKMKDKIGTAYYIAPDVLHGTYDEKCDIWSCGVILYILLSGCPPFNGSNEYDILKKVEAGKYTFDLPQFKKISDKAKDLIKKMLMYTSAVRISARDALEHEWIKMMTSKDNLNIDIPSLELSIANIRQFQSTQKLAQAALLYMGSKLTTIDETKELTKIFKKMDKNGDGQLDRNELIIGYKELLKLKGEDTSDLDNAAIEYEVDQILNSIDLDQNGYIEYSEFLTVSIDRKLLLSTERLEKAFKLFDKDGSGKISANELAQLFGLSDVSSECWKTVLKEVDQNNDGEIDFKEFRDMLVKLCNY

Turning to `O=C(NC1CCN(c2ccc(F)cc2[N+](=O)[O-])CC1)c1cccs1`, the growth inhibition in experiment [1] was 91% (active); in experiment [4], 90% (active). Also, the inhibition was -9% in experiment [2] and -1% in experiment [3]. The outcome in experiment [5], in experiment [6], in experiment [7] and in experiment [8] was inactive.
As to `Cc1cc(-c2cccc3c(C(=O)N4CCc5cc6nccc(N7CCN8CCC[C@H]8C7)c6cc54)cccc23)cc(C)n1`, the results for the growth inhibition in experiment [1] and in experiment [4] were 76% (active) and 97% (active), respectively. The inhibition in experiment [2] was 13%; in experiment [3], -3%. In addition, the outcome in experiment [5], in experiment [6], in experiment [7] and in experiment [8] was inactive.
For `CCCNCc1ccc(-c2ccc(CN(CCOC)C(=O)CCC(=O)c3ccc(OC)c(F)c3)cc2)nc1`, the growth inhibition is 47% in experiment [1] and 100% (active) in experiment [4]. For the same compound, the inhibition in experiment [2] was 13%; in experiment [3] it was -7%. Moreover, the result in experiment [5], in experiment [6], in experiment [7] and in experiment [8] was inactive.
As to `Cc1cccc(C)c1CNc1ccnc2ccccc12`, the growth inhibition in experiment [1] is 10%; in experiment [4] it was 92% (active). Further, the inhibition was 59% (active) in experiment [2] and -1% in experiment [3]. Further, the outcome in experiment [5], in experiment [6], in experiment [7] and in experiment [8] was inactive.
For `c1cc(Nc2nc(-c3ccc(-c4csc(Nc5ccncc5)n4)cc3)cs2)ccn1`, the values for the growth inhibition in experiment [1] and in experiment [4] were 99% (active) and 100% (active), respectively. Besides, the inhibition in experiment [2] was 91% (active); in experiment [3] it was -4%. Further, the outcome in experiment [5], in experiment [6], in experiment [7] and in experiment [8] was inactive.
On to `CC(C)CCN(Cc1cncn1Cc1ccccc1F)C(=O)c1cncc(-c2ccccc2)c1`, for which the growth inhibition in experiment [1] is 3%; in experiment [4], 96% (active). Further, the figures for the inhibition in experiment [2] and in experiment [3] were 1% and -5%, respectively. Moreover, the result in experiment [5], in experiment [6], in experiment [7] and in experiment [8] was inactive.
Consider `COc1ccc2[nH]cc(C3CCN(CCCCCNC(=O)c4ccc(-c5ccccc5)cc4)CC3)c2c1`, for which the growth inhibition was 16% in experiment [1] and 96% (active) in experiment [4]. The figures for the inhibition in experiment [2] and in experiment [3] were 50% (active) and -8%, respectively. In addition, the outcome in experiment [5], in experiment [6], in experiment [7] and in experiment [8] was inactive.
With `Cc1cc(N[C@@H](CC(C)C)C(=O)NCCc2ccccc2)nc(NCC2CCCCC2)n1`, the growth inhibition in experiment [1] is 65% (active); in experiment [4], 97% (active). Besides, the inhibition in experiment [2] was 19%; in experiment [3] it was -1%. The result in experiment [5], in experiment [6], in experiment [7] and in experiment [8] was inactive.
Regarding `O=C(Nc1cc(Oc2ccc(O)cc2)cc([N+](=O)[O-])c1)c1cc(-c2ccc(F)cc2)no1`, the growth inhibition in experiment [1] is 37%; in experiment [4], 88% (active). In addition, the inhibition was 61% (active) in experiment [2] and 0% in experiment [3]. Further, the outcome in experiment [5], in experiment [6], in experiment [7] and in experiment [8] was inactive.
Consider `Cc1ccnc(NC(c2cccc(Cl)c2Cl)c2ccc3cccnc3c2O)c1` (stereo not given), for which the growth inhibition in experiment [1] is 38%; in experiment [4] it was 86% (active). In addition, the inhibition in experiment [2] is 46%; in experiment [3], 7%. For the same compound, the result in experiment [5], in experiment [6], in experiment [7] and in experiment [8] was inactive.
Take `CN(CC1CCC(NC(=O)/C=C/c2ccc(Cl)c(Cl)c2)CC1)C1CCC(c2c[nH]c3ccccc23)CC1` (stereo not given): the growth inhibition was 53% (active) in experiment [1] and 99% (active) in experiment [4]. Also, the inhibition in experiment [2] is 53% (active); in experiment [3] it was -3%. The result in experiment [5], in experiment [6], in experiment [7] and in experiment [8] was inactive.
In the case of `COc1ccc(Nc2cc(C)nc(NCc3ccc4c(c3)OCO4)n2)cc1`, the figures for the growth inhibition in experiment [1] and in experiment [4] were 78% (active) and 99% (active), respectively. Also, the inhibition in experiment [2] was 26%; in experiment [3], -2%. The result in experiment [5], in experiment [6], in experiment [7] and in experiment [8] was inactive.
On to `Cc1cc(Cc2ccc(S(=O)(=O)c3cc4c(cc3O)CCN(C)CC4)cc2)ccc1Cl`, for which the figures for the growth inhibition in experiment [1] and in experiment [4] were 12% and 96% (active), respectively. For the same compound, the inhibition is 7% in experiment [2] and 0% in experiment [3]. Also, the result in experiment [5], in experiment [6], in experiment [7] and in experiment [8] was inactive.
As for `Cc1nnc2c(N(C(=O)NCCc3ccccc3)C(=O)NCCc3ccccc3)cc3cc(Cl)ccc3n12`, the growth inhibition in experiment [1] is 34%; in experiment [4] it was 91% (active). For the same compound, the inhibition in experiment [2] is 0%; in experiment [3], -5%. For the same compound, the result in experiment [5], in experiment [6], in experiment [7] and in experiment [8] was inactive.
`OCC1CCN(Cc2ccc(-c3ccc(-c4nc5ccccc5[nH]4)cc3)cc2)CC1`: the growth inhibition in experiment [1] is 84% (active); in experiment [4] it was 100% (active). The inhibition in experiment [2] was 37%; in experiment [3], 1%. Also, the outcome in experiment [5], in experiment [6], in experiment [7] and in experiment [8] was inactive.
Take `NC(=O)C1CCN(Cc2ccc(-c3ccc(-c4nc5ccc(F)cc5[nH]4)cc3)cc2)CC1`: the values for the growth inhibition in experiment [1] and in experiment [4] were 100% (active) and 101% (active), respectively. Further, the figures for the inhibition in experiment [2] and in experiment [3] were 12% and 7%, respectively. Also, the outcome in experiment [5], in experiment [6], in experiment [7] and in experiment [8] was inactive.
Take `O=C(Nc1cncc(NC(=O)c2ccc(Cl)c(Cl)c2)c1)c1ccc(Cl)c(Cl)c1`: the growth inhibition in experiment [1] was 70% (active); in experiment [4], 101% (active). Moreover, the inhibition in experiment [2] was 12%; in experiment [3] it was 0%. In addition, the outcome in experiment [5], in experiment [6], in experiment [7] and in experiment [8] was inactive.
`COc1ccc2nccc(N3CCC(SCCNCc4ccc5c(n4)NC(=O)CO5)C3)c2n1` (stereo not given): the growth inhibition in experiment [1] is 9%; in experiment [4], 101% (active). The inhibition is 30% in experiment [2] and -2% in experiment [3]. Moreover, the outcome in experiment [5], in experiment [6], in experiment [7] and in experiment [8] was inactive.
In the case of `Cc1cc(-c2c[nH]c3ncc(-c4cccc5ncccc45)cc23)ccc1C(=O)O`, the growth inhibition in experiment [1] was 77% (active); in experiment [4] it was 99% (active). The inhibition in experiment [2] was 31%; in experiment [3], -7%. Further, the result in experiment [5], in experiment [6], in experiment [7] and in experiment [8] was inactive.
`CN(C)CCOc1cc(NC(=O)/C=C/c2cccc3ccccc23)ccc1I`: the growth inhibition is 7% in experiment [1] and 98% (active) in experiment [4]. The inhibition in experiment [2] was 55% (active); in experiment [3], 0%. Besides, the outcome in experiment [5], in experiment [6], in experiment [7] and in experiment [8] was inactive.
